The full ranking holds about 35,000 sequences; the median of “fluorescence intensity (a.u.)” is about 10,000, and the highest 2% start at about 52,000. The full list was thinned out, with the highest values kept by preference.

This assay addresses T1, OsWOX13 (Oryza sativa, UniProt Q5QMM3 1-267).
T1 sequence: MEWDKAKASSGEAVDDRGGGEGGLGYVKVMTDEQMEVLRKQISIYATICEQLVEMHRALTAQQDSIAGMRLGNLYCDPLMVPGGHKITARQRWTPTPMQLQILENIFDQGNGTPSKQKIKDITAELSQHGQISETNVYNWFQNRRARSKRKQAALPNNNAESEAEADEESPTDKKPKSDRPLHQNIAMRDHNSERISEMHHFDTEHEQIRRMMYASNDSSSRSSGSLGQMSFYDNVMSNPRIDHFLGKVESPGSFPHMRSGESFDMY
In words: protein-binding microarray (RPBM); PBS, 2% BSA, 51.3 ng/ul salmon testes DNA, 50 uM zinc acetate, 200 nM TF, 25 C, 1 h; high values mean tight binding. Particulars: protein: recombinant; tags: N-terminal polyhistidine and DsRed monomer fusion (pET32a); label: CyDye5-dUTP incorporated in the synthesized complementary strand; 3' TTTTT single-stranded linker to array surface; dsDNA, one strand shown. The gist of the method:
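An Axon 4000B scanner gave the binding signal as per-feature fluorescence intensity in arbitrary units. This followed washing of a custom Agilent array that had been incubated for 1 h at 25 °C with 200 nM protein in PBS, 2% BSA, salmon testes DNA and 50 µM zinc acetate. The proteins were transcription factors fused at the N-terminus to polyhistidine and DsRed, expressed in E. coli BL21-CodonPlus and purified on Ni–NTA.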
In the case of “AGGAAAATGTGGTGAGTAATTAGGTTATAATTTATTGAGTCGGAGTCACCTAGTGCAG”, the binding signal was 4100 fluorescence intensity (a.u.).

Take “CCTGCATCATCAATCTGCCTACATATCGATCGATTGATCTCGGAGTCACCTAGTGCAG”: the binding signal is 4630 fluorescence intensity (a.u.).

In the case of “TTAAAAGTTTGATTGAAATTGGAACGATGTGATGGAAAAGCGGAGTCACCTAGTGCAG”, the binding signal was 22400 fluorescence intensity (a.u.).

Turning to “AAATTACTAATTTACCTATAATTAGTTGGACTCTAGCTCTCGGAGTCACCTAGTGCAG”, the binding signal is 37600 fluorescence intensity (a.u.).

Regarding “TTATATTGATTTTCGTATGATTTTGGACACATAAGTACCTCGGAGTCACCTAGTGCAG”, the binding signal was 38200 fluorescence intensity (a.u.).

As to “AATGCTTGATTGCACTTCGCTGTTCAGTTCATCATGCCTACGGAGTCACCTAGTGCAG”, the binding signal is 27400 fluorescence intensity (a.u.).

For “TGGAAGTCAAGTCACTAATTGGAAGAAGATGGTGATAATGCGGAGTCACCTAGTGCAG”, the binding signal is 16600 fluorescence intensity (a.u.).

Regarding “TCACGATTAATTATATCATCATTTTGTATCCTTTGATTTCCGGAGTCACCTAGTGCAG”, the binding signal is 25200 fluorescence intensity (a.u.).

Turning to “GGGTCAGGGTGGGCGTGGATTGATATTTTAATACGAATAACGGAGTCACCTAGTGCAG”, the binding signal was 10800 fluorescence intensity (a.u.).

Regarding “TGATTGGTAATCAATCAATTATTATCATATACTCGCACTGCGGAGTCACCTAGTGCAG”, the binding signal is 62300 fluorescence intensity (a.u.).

Consider “AATTGATTATTCCTAACAACATTCCGCGGATTAATTTTCTCGGAGTCACCTAGTGCAG”, for which the binding signal was 15500 fluorescence intensity (a.u.).

As to “TTTTATTAACTGTAAACGTCACATGTTCTGTCATACGCGTCGGAGTCACCTAGTGCAG”, the binding signal is 5270 fluorescence intensity (a.u.).

For “TTTTGCAATGTGATTTGCTGGTTTGGATAGTGGAGAAGTTCGGAGTCACCTAGTGCAG”, the binding signal was 3300 fluorescence intensity (a.u.).

For “CTGATTAGCATGCAGGATAGGAACTGATCTGTACTTGTCGCGGAGTCACCTAGTGCAG”, the binding signal is 22300 fluorescence intensity (a.u.).

For “TATGTGATTATCTTCTCCATACCATCATGTTCTAGATACGCGGAGTCACCTAGTGCAG”, the binding signal was 24900 fluorescence intensity (a.u.).

Consider “CGTAATTGTTTAGTTGCAAAAGGATAAGCACCAAACCAAACGGAGTCACCTAGTGCAG”, for which the binding signal is 12400 fluorescence intensity (a.u.).

Take “GATTTTGATAGGAATGTAAGTATAAAACAGAGGATTGTAACGGAGTCACCTAGTGCAG”: the binding signal is 3360 fluorescence intensity (a.u.).

With “ACATGACTAATCTTATTGACTTAAGAGCTGATTAGGATACCGGAGTCACCTAGTGCAG”, the binding signal was 20200 fluorescence intensity (a.u.).

For the sequence “AAGATAGATAGATAGATAGATAGATAGATCGATCGATCATCGGAGTCACCTAGTGCAG”, the binding signal is 14900 fluorescence intensity (a.u.).

As for “TCCAACGGTGCCGCTTAATTAGTGATTAATTATCCTAATTCGGAGTCACCTAGTGCAG”, the binding signal is 16400 fluorescence intensity (a.u.).

For “AACTAAACATAATCTTTGAAAAGTTTGATTTTGAACACGGCGGAGTCACCTAGTGCAG”, the binding signal is 6770 fluorescence intensity (a.u.).

For the sequence “GAACAATAGATTAATATATAATTAAATAAATATTAGTCAACGGAGTCACCTAGTGCAG”, the binding signal is 25100 fluorescence intensity (a.u.).

As to “TTCTAATTAGATTTGATAAAGTACTAATATTCATTTTGGTCGGAGTCACCTAGTGCAG”, the binding signal is 63100 fluorescence intensity (a.u.).

Regarding “TCCTGATTTCGCCGCCACTTGTAGCATCTGCCCGTGGGGTCGGAGTCACCTAGTGCAG”, the binding signal was 5510 fluorescence intensity (a.u.).

For “AAATCAATTACTAGTGCGCGGTTTGTTGAGGAAAAGGCAACGGAGTCACCTAGTGCAG”, the binding signal was 6960 fluorescence intensity (a.u.).

As for “TATTTTGTAATCATTTGTTTTATATTTGAATTCCTGTCAGCGGAGTCACCTAGTGCAG”, the binding signal is 3710 fluorescence intensity (a.u.).

Consider “ATCTTAATTGAAACAAACACAGCTTTAGTATATGCATGTCCGGAGTCACCTAGTGCAG”, for which the binding signal is 58900 fluorescence intensity (a.u.).

Turning to “TCTCGCTTCTGCCACTGCTGGCTGTGCTGCTTCCCTAGCTCGGAGTCACCTAGTGCAG”, the binding signal was 65100 fluorescence intensity (a.u.).

Turning to “CTTAATTAGCTCTAGCGAGCTAGCTAGCTTGCTCTGTCTTCGGAGTCACCTAGTGCAG”, the binding signal is 24200 fluorescence intensity (a.u.).

Take “ATCAATTCAAATTTAAATTTTGATGAAACTCTTCGAAATCCGGAGTCACCTAGTGCAG”: the binding signal was 14400 fluorescence intensity (a.u.).

Consider “TGTATTTAATTAGTTTGACAGAAACAAATTTGCTCAGTTACGGAGTCACCTAGTGCAG”, for which the binding signal was 37100 fluorescence intensity (a.u.).

For “AATTTAATCTTTAATTAATTTATTTCTCGCCTCTCTTAACCGGAGTCACCTAGTGCAG”, the binding signal was 4610 fluorescence intensity (a.u.).

As to “TAAATTAATTAATTAGGTATAAATGTAATTAAGCACATCGCGGAGTCACCTAGTGCAG”, the binding signal was 55000 fluorescence intensity (a.u.).

Turning to “ATTTTGAAGTTCCTGTAAGTTGGACATATCTACTGGTTCCCGGAGTCACCTAGTGCAG”, the binding signal is 65500 fluorescence intensity (a.u.).

As for “TAGAGAGATTGATATTTCATGTGCTCTAGAGATGGTTGAGCGGAGTCACCTAGTGCAG”, the binding signal is 28900 fluorescence intensity (a.u.).

“TGGATAATTAAGCTCATGAGACGACAACGAACAATGAATGCGGAGTCACCTAGTGCAG”: the binding signal was 8610 fluorescence intensity (a.u.).

In the case of “GGTAAATTGCAATACTCCGGATGTTCAGAGACAATAAGAGCGGAGTCACCTAGTGCAG”, the binding signal is 13900 fluorescence intensity (a.u.).

For the sequence “TAAACTTAATTTTAAAATCATAATTCAGAAATGTGGTGAACGGAGTCACCTAGTGCAG”, the binding signal was 30500 fluorescence intensity (a.u.).

As for “GCTAATTTATACAATAGTTGCTTACTATAGAATTAATGCACGGAGTCACCTAGTGCAG”, the binding signal is 27200 fluorescence intensity (a.u.).

On to “GGATTAAATTATCAAATAGATTTGGCTGCCATGATGGCACCGGAGTCACCTAGTGCAG”, for which the binding signal was 42600 fluorescence intensity (a.u.).

In the case of “TTCATGATATCAATTTATGAGCATCAAAAGATTACCATGCCGGAGTCACCTAGTGCAG”, the binding signal was 6980 fluorescence intensity (a.u.).

With “ACAGACATAAATACGATTGATTAAGTAGTAGCCTAGCTAACGGAGTCACCTAGTGCAG”, the binding signal is 14600 fluorescence intensity (a.u.).

(Values after paper PMC7819943, “Rice protein-binding microarrays: a tool to detect cis-acting elements near promoter regions in rice”.)
